# Assay outcomes deposited in PubChem by National Center for Advancing Translational Sciences (NCATS).
# This excerpt belongs to a sample that is enriched for hits.
# ClpP mod: qHTS Assay for Activators of ClpP. ATP-dependent Clp protease proteolytic subunit (Bacillus subtilis (strain 168)), P80244. purified B. subtilis ClpP, FRET peptide cleavage, 20 min. Potency, µM (top dose mostly 57.5 µM), without a hit: at the top dose activity change, negative = active. hit rate 1.9% among 340,000; active = well fitted falling curve with a large enough effect; inconclusive = small, poorly fitted or top-dose-only effect; inactive = no such curve, though single readings can be large or run the other way; note: the source files actives as falling curves though it sought activators and does not explain the sign; nearly all actives have a fitted effect of over 65% in size
# Target sequence (P80244 whole entry, looked up): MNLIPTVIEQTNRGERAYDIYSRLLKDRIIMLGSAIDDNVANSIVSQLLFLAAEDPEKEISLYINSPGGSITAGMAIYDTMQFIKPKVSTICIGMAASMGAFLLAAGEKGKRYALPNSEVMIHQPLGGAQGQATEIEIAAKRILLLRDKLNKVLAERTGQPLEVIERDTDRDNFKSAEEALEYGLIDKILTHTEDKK
#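 ClpP 10 microg/mL final, pH 8 Tris/KCl buffer with BSA, glycerol, Tween-20; compound pinned in; FRET-FV substrate; RT 20 min; Ex320/Em430; ΔFRET vs ADEP 5.8 microM, DMSO, no enzyme.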
# Eya2 inh: Eya2 (human) phosphatase inhibition. O00167. recombinant Eya2, OMFP fluorescence dephosphorylation (OMFP is methylfluorescein phosphate). Potency, µM (doses to about 76.9 µM), for inactives: at the highest dose activity, negative = inhibition, most hits filed as inhibitors. hit rate 0.006% among 330,000. AID 488837; note: % is set by controls: 0 for no effect and ±100 for the full control effect
#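 Eya2 protein (added as 0.2 uM solution) was preincubated with compound for 10 min at ambient temperature in 50 mM HEPES pH 7.5, 50 mM NaCl, 5 uM MgCl2, 0.05% BSA, 1 mM DTT. OMFP (added at 50 uM) then reacted 10 min; fluorescence read at 485/525 nm.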
# p53 reactivator: re-activators of mutant p53. H1299 p53-A138V BP100-luciferase reporter, luminescence, 24 h. Potency, µM (doses to about 92.2 µM), for inactives: at the top dose activity change, positive = activation, most hits filed as activators. hit rate 0.063% among 320,000. AID 504706; note: % of control where 0% means no effect; nearly all actives have a fitted effect of over 45% in size
#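 H1299 (p53-null), stable ts p53-A138V + BP100-Luc; 1000 cells/well, Opti-MEM/10% FBS; cpd 4 pt, 1:5; 24 h, 37 deg C, 5% CO2; detection reagent 10 min RT; luminescence.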
# USP2a inh: blocks human ubiquitin-specific protease USP2a. O75604. USP2 core, Ub-CHOP2 coupled fluorogenic reporter, 485/531. Potency, µM (highest dose often 38.3 µM), without a hit: at the top dose activity change, negative = inhibition, hits mostly inhibitors. hit rate 0.01% among 330,000;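 note: plate controls were DMSO wells for no effect and full inhibition by NEM control for full effect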
#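 Deubiquitinase activity read as fluorescence (485/531 nm) after Ub-CHOP2 cleavage activates the enterokinase reporter on its substrate; USP2 core 10nM, Ub-CHOP2 and substrate 25nM each, 30min compound preincubation then 60min RT; data normalized to NEM, curves fitted.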
# Mm-Cpn inhibitor: inhibitors of Methanococcus maripaludis chaperonin TRiC (MmCpn). Potency, µM (doses to about 76.9 µM), without a hit: top-dose activity, negative = inhibition, most hits filed as inhibitors. hit rate 0.031% among 330,000. purified Mm-Cpn ATPase, ADP Transcreener TR-FRET. AID 504842; note: % is set by controls: 0 for no effect and ±100 for the full control effect; nearly all actives have a fitted effect of over 80% in size
#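 Reaction buffer contained 30 mM Tris pH 7.4, 100 mM KCl, 5 mM MgCl2 and 1 mM DTT. Mm-CPN (25 nM final) hydrolysed 10 uM ATP over 30 min at 37°C; ADP was read by HTRF.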
# a7 integrin act: integrin-mediated muscular dystrophy alleviation activation. alpha7betagal myoblasts, beta-gal FDG fluorescence, 48 h. Potency, µM (top dose mostly 38.3 µM), inactives show at the highest dose activation, actives largely listed as activators. hit rate 0.064% among 350,000;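 note: 100% = response of the positive control SU9516; nearly all actives have a fitted effect of over 60% in size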
#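 Alpha7betagal+/- myoblasts (passage 13) were plated 16-24 hr, then exposed to compounds (1:260 dilution of DMSO stock) for 48 hours at 37C. After MPER lysis, β-galactosidase reporter activity was read as FDG fluorescence (ex 480/em 540) after 30 minutes.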
# ClpP validation: inhibits B. subtilis ClpP protease, hit validation; shares compounds with ClpP mod; purified B. subtilis ClpP, FRET-FV substrate cleavage, 20 min; Potency, µM (doses to about 57.5 µM), inactives show top-dose activity change, negative = inhibition, most hits filed as inhibitors; hit rate 40% among 470; AID 743245; note: % is set by controls: 0 for no effect and ±100 for the full control effect; nearly all actives have a fitted effect of over 70% in size
# * = called active by the depositor; ? = inconclusive; . = not tested or not shown; [ ] = dose if it differs, or a comment. Unless noted, calls come from the whole dose curve; as a rule, active = well fitted curve in the direction sought with a large enough effect; inconclusive = small, poorly fitted or top-dose-only effect, or another doubt; inactive = no such curve, though single readings can be large; an effect the other way counts as inactive or inconclusive. Potency is the fitted concentration of half-maximal effect.
SMILES,ClpP mod,Eya2 inh,p53 reactivator,USP2a inh,Mm-Cpn inhibitor,a7 integrin act,ClpP validation
Cc1cc(=O)oc2c(C)c(OC(=O)c3ccco3)ccc12,31.5%,.,.,.,.,?,6.8%
CC(=O)N=Cc1c(C)c(C#N)c(=O)n(C)c1O,-25.3%,-8.3%,-0.2%,-1.4%,-0.5%,?,.
CCC(C)NC(=O)c1cnn2c(C)c3c(nc12)CCCC3 (centres undefined),10µM*,11.4%,7.6%,1.0%,2.2%,-2.1%[7.66 µM],21.7µM*
CCCn1nc(NC(=O)c2cccc(Cl)c2)c2cc3cccc(C)c3nc21,-22.0%,.,.,.,.,.,.
CC(C)(C)OC(=O)N1CCC(c2c(C(=O)NCc3ccco3)cnn2-c2ccc(F)cc2)CC1,-4.4%,.,.,.,.,.,.
NC(=O)c1ccccc1NS(=O)(=O)Cc1ccccc1,7.94µM*,3.3%[15.4 µM],7.5%,0.4%,-2.7%,24.8%,21.7µM*
CC(C)c1cnc2c(c1SCC(=O)N1CCCCC1)c(=O)n(C)c(=O)n2C,-11.9%,.,.,.,.,.,.
CC(=O)Nc1cccc(-c2nc3ccccc3[nH]2)c1,.,1.2%,10.8%,-1.1%,0.0%,5.4%,.
COc1nc(Nc2ccc(-c3nc4ccccc4o3)cc2)nc(N2CCOCC2)n1,8.91µM*,.,.,.,.,18.5%,19.3µM*
COc1ccc(CC(=O)NCc2ccccc2)cc1S(=O)(=O)N1CCOCC1,0.1%,-3.9%,-0.2%,-0.3%,-0.6%,-16.2%[7.66 µM],.
COc1cc(-c2nc(-c3ccccc3)c(-c3ccc(F)cc3)[nH]2)cc2c1OCO2,10µM*,-2.4%,-2.4%,2.9%,-2.5%,24.0%,21.7µM*
COc1nc(OC)nc(N2CCC(C(=O)NCc3ccco3)CC2)n1,0.3%,-19.1%,-2.9%,-0.2%,-1.3%,-3.2%,.
C=CCn1c(NS(=O)(=O)c2ccccc2)c(S(=O)(=O)c2ccc(C)cc2)c2nc3ccccc3nc21,-1.4%,-18.6%,11.5%,-0.5%,?,-4.5%,.
O=c1n(Cc2ccc(Cl)cc2)c2sc3c(c2c2ncnn12)CCCC3,2.82µM*,-6.6%,2.0%,-0.1%,-2.3%,9.4%,-3.3%
Cn1c(=O)oc2cc(S(=O)(=O)NC(CC(=O)O)c3cccc(Br)c3)ccc21 (centres undefined),-2.0%,.,.,.,.,.,.
O=C(CCCn1c(=O)c2ccccc2n(Cc2ccc(F)cc2Cl)c1=O)NCCc1ccc(Cl)cc1,-0.6%,.,.,.,.,.,.
O=C(NCc1ccccc1)C(c1ccccc1)n1c(=O)c(-c2cc3ccccc3[nH]2)nc2ccccc21 (centres undefined),3.2%,.,.,.,.,.,.
COc1ccccc1N1CCN(c2ncc(C(=O)N3CCN(c4cccc(Cl)c4)CC3)c3ccccc23)CC1,.,7.0%,1.7%,-7.5%,1.2%,5.8%,.
COc1cc2c(NC3CCN(C)CC3)nc(N3CCCN(C)CC3)nc2cc1OCc1ccccc1,4.3%,.,.,.,.,.,.
Cc1cccn2cc(-c3ccc(S(=O)(=O)N4CCCCC4)cc3)nc12,.,15.4%,0.6%,0.2%,-0.3%,11.3%,.
CCOC(=O)c1ccccc1Nc1nc2ccc(C)cc2n2nnnc12,-0.9%,.,.,.,.,.,.
